# DT40 TDP1 CPT: DT40-hTDP1 cell growth loss with CPT; chicken DT40 Tdp1-/-;hTDP1 cells + 20 nM CPT, ATP luminescence, 48 h; Potency, µM (highest dose often 46.2 µM), without a hit: top-dose activity change, negative = growth inhibition, most hits filed as inhibitors; actives 12% (n = 420,000); further: potency means the concentration at half of the fitted maximal effect; nearly all actives have a fitted effect of over 55% in size
#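 Chicken DT40 Tdp1-/- cells complemented with human TDP1, 400 cells/well, exposed to compounds plus 20 nM camptothecin for at least 48 h at 37 C; viability read as ATP content by CellTiter-Glo luminescence.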
# RORgamma inh: ROR gamma (mouse) transcription inhibition | P51450 | Drosophila S2 Gal4-RORgamma UAS-luciferase reporter, 20 h | Potency, µM (titrated, usually from 53.6 µM), without a hit: at the top dose activity change, negative = inhibition, hits mostly inhibitors | actives 5.4% (n = 310,000) | AID 2551; further: potency means the concentration at half of the fitted maximal effect; nearly all actives have a fitted effect of over 60% in size
# Target sequence (P51450 whole entry, looked up, the tested form may be a part): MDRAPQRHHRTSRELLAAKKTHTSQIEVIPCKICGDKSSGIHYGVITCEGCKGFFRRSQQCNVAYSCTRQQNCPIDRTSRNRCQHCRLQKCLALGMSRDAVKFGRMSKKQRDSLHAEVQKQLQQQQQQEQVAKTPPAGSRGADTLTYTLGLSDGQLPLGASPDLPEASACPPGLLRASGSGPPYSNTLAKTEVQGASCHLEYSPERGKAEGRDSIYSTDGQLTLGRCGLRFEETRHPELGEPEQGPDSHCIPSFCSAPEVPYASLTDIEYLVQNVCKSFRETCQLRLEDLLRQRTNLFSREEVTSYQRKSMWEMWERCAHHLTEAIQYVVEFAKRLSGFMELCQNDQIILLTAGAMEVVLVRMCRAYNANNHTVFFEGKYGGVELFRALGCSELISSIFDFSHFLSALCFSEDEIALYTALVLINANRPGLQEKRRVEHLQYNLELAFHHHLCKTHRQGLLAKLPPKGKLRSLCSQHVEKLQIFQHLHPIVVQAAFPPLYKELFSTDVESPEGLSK
#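 In this cell-based reporter format, copper sulfate (700 uM final) drives Gal4–ROR gamma fusion expression from a metallothionein promoter in Drosophila Schneider cells; compounds preincubated 1 hr, reporter read after 20 hr at ambient temperature.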
# VP16 counter: Gal4-VP16 reporter inhibition counter-screen. Drosophila S2 Gal4-VP16 UAS-luciferase, luminescence, 20 h. Potency, µM (top dose mostly 53.6 µM), without a hit: top-dose activity, negative = inhibition, usual class: inhibitors. actives 3.5% (n = 310,000);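 further: Gal4-VP16 expression switched on by copper sulfate through the metallothionein promoter; potency means the concentration at half of the fitted maximal effect; nearly all actives have a fitted effect of over 50% in size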
# TDP1 cell noCPT: qHTS for Inhibitors of human tyrosyl-DNA phosphodiesterase 1 (TDP1): qHTS in cells in absence of CPT; Potency, µM (top dose mostly 46.2 µM), inactives show at the highest dose activity change, negative = growth inhibition, most hits filed as inhibitors; AID 686978, 2013; DT40 Tdp1-/- hTDP1 cells, no CPT, ATP luminescence, 48 h; actives 15% (n = 420,000); further: potency means the concentration at half of the fitted maximal effect; nearly all actives have a fitted effect of over 55% in size
#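 Seeded 400 DT40-hTDP1 cells/well (vehicle DMSO, no 20 nM CPT); pinned compounds; ≥48 hr at 37 °C; CellTiter-Glo luminescence as viability measure.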
# IL1B secr inh: inhibitors of inflammasome signaling (IL-1 beta secretion); activity change, % at 57.5 µM; actives 4.7% (n = 360,000); THP-1 LPS/ATP IL-1B secretion, AlphaLISA, 16 h; stronger effect = lower value; in the data active means activity change below about -50%; inconclusive means mostly about -30% to -49%
#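 THP-1 cells pretreated 1 hr with compounds (up to 57.5 uM final), then stimulated with LPS (250 ng/mL final) plus ATP (1.25 mM final); secreted IL-1B measured by AlphaLISA after 16 hr, decreased signal indicating inhibition.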
# LDHA inh: inhibitors of human lactate dehydrogenase A. P00338. actives 0.15% (n = 480,000). purified LDHA, NADH/diaphorase-resazurin fluorescence; stronger effect = lower value. activity change, % (values are at about 110 or 230 µM); in the data active means activity change below about -30%; inconclusive means mostly about -25% to -30%;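 further: plate controls were DMSO wells for no effect and wells without enzyme for full effect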
#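 LDH5 2 nM; NADH 0.06 mM, pyruvate 0.2 mM; 200 mM Tris pH 7.4, EDTA, Tween-20; 5 min RT. Detection: diaphorase 0.133 mg/mL + resazurin 37 µM, fluorescence ex540/em590 at 0 and 20 min; normalized to enzyme-free and DMSO wells.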
# * marks the source's active call; other numbers are inactive results; ? = inconclusive; / = no result given; [ ] = dose if it differs, or a comment. The list is not random: actives were taken first. Their share in the collection is about 18%. Unless noted, the call rests on the fitted dose curve; in most records, active means well fitted curve in the direction sought with a large enough effect; inconclusive means small, poorly fitted or top-dose-only effect, or another doubt; inactive means no such curve, though single readings can be large; an effect the other way counts as inactive or inconclusive. Unless noted, on the % scale 0 is the no-effect control and ±100 the full control effect.
SMILES,DT40 TDP1 CPT,RORgamma inh,VP16 counter,TDP1 cell noCPT,IL1B secr inh,LDHA inh
Cc1cnc(C(=O)Nc2ccc(C)c(S(=O)(=O)N3CCCCC3)c2)cn1,-1.7%,/,/,-21.4%,39.5,-7.5
CC(=O)c1cnn(-c2cc(Nc3ccc(F)cc3)ncn2)c1C,/,/,/,/,/,1.7
Cn1cnc([N+](=O)[O-])c1S(=O)(=O)c1ccc(Cl)cc1,1.16µM*,3.55µM*,5.01µM*,2.91µM*,-137.9*,-11.4
Cc1cc(C)n2nc(N(Cc3ccccc3)S(=O)(=O)c3ccccc3)nc2n1,/,/,/,/,/,-12.3
CCOc1ccc(OCc2ccc(C(=O)N3CCCC3)o2)cc1,?,2.51µM*,-29.5%,?,2.1,3.3
CN(C)c1ccc(N/C=C/C(=O)c2ccco2)cc1,20.6µM*,-36.4%,11.2µM*,?,?,15.2
COc1ccc(-c2csc(N(CCCN(C)C)C(=O)c3ccccc3C)n2)cc1,3.66µM*,?,-18.2%,4.61µM*,-76.0*,1.2
Cc1cc(C)n(CC(C)NC(=O)c2cc(COc3ccc(F)c(F)c3)on2)n1 (stereo not drawn),?,?,-29.8%,16.4µM*,-6.9,-1.5
Cc1cc(C)c(S(=O)(=O)N2CCN(C(=O)c3ccc(-n4nc(C)c(Cl)c4C)cc3)CC2)c(C)c1,23.1µM*,/,/,16.4µM*,-15.0,-0.1
CC1(C)Cc2ccccc2C2=NNC(=O)C2=N1,16.4µM*,?,?,10.3µM*,-100.1*,56.7
Cc1ccc(C2c3[nH]c4ccccc4c3CCN2C(=O)CCC2CCCC2)cc1 (stereo not drawn),16.4µM*,/,/,?,/,-0.2
Cc1noc(NC(=O)CSc2nccn2-c2ccccc2)n1,/,/,/,/,/,11.0
N#C/C(=C\c1ccc(OCc2ccc(C#N)cc2)cc1)c1nc2ccccc2[nH]1,/,/,/,/,/,1.5
O=C1CC(c2ccccc2OCc2ccc(F)cc2)c2cn[nH]c2N1 (stereo not drawn),/,/,/,/,/,8.4
CCOC(=O)c1scc(-c2ccccc2)c1S(=O)(=O)Nc1cc(C)cc(C)c1,/,/,/,/,/,9.7
Cc1ccccc1C(=O)N1CCc2c([nH]c3ccccc23)C1C(F)(F)F (stereo not drawn),?,0.6%,6.7%,?,-54.7*,-3.5
Cn1cc(C(C(=O)O)N2CCCC2)c2cc(C(=O)O)ccc21 (stereo not drawn),/,/,/,/,/,5.5
CC(C)(C)OC(=O)[C@H](Cc1ccccc1)NC(=O)c1nc[nH]c1C(=O)N1CCN(C(=O)OC(C)(C)C)CC1,?,11.2µM*,?,-26.4%,-4.6,0.3
COc1ccc(N2CCC(CNC(=S)Nc3cc(C)cc(C)c3)C2)cc1 (stereo not drawn),?,32.5%,-17.1%,14.6µM*,-90.7*,12.5
CC(=O)Nc1ccc(NC(=O)CC2Nc3cccc4cccc(c34)NC2=O)cc1 (stereo not drawn),-15.2%,36.5%,-2.7%,?,0.0,11.3
COc1cccc(C(NC(C)=O)c2nc(-c3ccc(C)c(C)c3)cs2)c1 (stereo not drawn),?,/,/,?,15.7,-3.1
CCCCN(C(=O)CCC(=O)Nc1cc(C)on1)C(C(=O)NC1CCCC1)c1ccccc1OCC (stereo not drawn),?,23.2%,-6.1%,?,?,-3.5
CN(C)c1ccc(/C=N/NC(=O)Cn2nnc3ccccc32)cc1,-6.8%,20.4%,10.9%,-23.6%,31.9,2.8
O=S(=O)(NC1CC2CCC1C2)c1ccc(Br)s1 (stereo not drawn),?,33.6%,-2.0%,23.1µM*,9.7,-1.0
CC1CCCC(NC(=O)COC(=O)CCC2CCCC2)C1C (stereo not drawn),7.9%,-6.5%,0.562µM*,-1.5%,-4.8,-5.6
SMILES,DT40 TDP1 CPT,RORgamma inh,VP16 counter,TDP1 cell noCPT,IL1B secr inh,LDHA inh
COc1ccc(NS(=O)(=O)c2cc(NC(=O)c3ccco3)ccc2N2CCCCC2)cc1,?,?,12.6µM*,18.4µM*,0.0,-0.7
CN(C)CCN(Cc1ccc(F)cc1)C(=O)c1cccc(S(C)(=O)=O)c1,/,/,/,/,/,1.9
COc1ccc(OC)c(C2=NNC(=NCc3ccc4c(c3)OCO4)SC2)c1,?,-7.2%[10 µM],1.2%,?,0.0,-7.9
COc1ccccc1N1CCN(S(=O)(=O)CCNC(=O)COc2ccccc2)CC1,?,/,/,?,-17.8,0.1
CCC(C)(C)n1nnnc1CN1CCN(C(c2ccccc2)c2ccccc2)CC1,?,33.8%,-12.5%,20.6µM*,11.0,-1.2
COc1ccc(CCNC(=O)c2ccc3[nH]c(C)c(C)c3c2)cc1OC,?,/,/,23.1µM*,/,-2.6
O=C(/C=C/c1cccc(Cl)c1)OC1CCCCC1=O (stereo not drawn),/,/,/,/,/,7.1
O=[N+]([O-])c1ccc(N=Nc2ccc(O)c3ccccc23)cc1,14.6µM*,/,/,2.59µM*,-76.2*,28.9
COc1cc(C#N)ccc1OCC(=O)c1ccc2c(c1)OCCCO2,/,/,/,/,/,-3.5
COc1cccc(CNc2nc3cc(-c4cccc(C(F)(F)F)c4)sc3c(=O)n2C)c1OC,?,/,/,?,-3.8,-10.8
O=C(COC(=O)Cc1ccc(F)cc1)NCc1ccc(Cl)cc1,/,/,/,/,/,0.4
Cc1ccccc1NS(=O)(=O)c1ccc(C(=O)N2CCN(c3ccccc3O)CC2)cc1,11.6µM*,66.2%,-9.8%,14.6µM*,?,2.4
CCOC(=O)c1ccc(NC(=O)C2CCCN(c3ncnc4onc(-c5ccc(F)cc5)c34)C2)cc1 (stereo not drawn),20.6µM*,/,/,14.6µM*,/,0.0
O=C(CN(c1ccccc1)S(=O)(=O)c1ccccc1)NCCSc1nc2ccccc2s1,?,15.2%,1.8%,18.4µM*,54.2,-6.7
CC(C)C1C(=O)N(Cc2cn(Cc3ccco3)nn2)CCS(=O)(=O)N1Cc1ccc(-c2ccc(Cl)c(Cl)c2)cc1 (stereo not drawn),4.61µM*,/,/,3.26µM*,-22.7,-13.6
COc1ccccc1Cn1c(=O)c2ccccc2n2c(Sc3ncnc4sccc34)nnc12,20.6µM*,11.2µM*,?,20.6µM*,-85.3*,-14.4
Cc1cccc(-c2nc3cc(NC(=O)c4cccc([N+](=O)[O-])c4)ccc3o2)c1,/,/,/,/,/,-1.2
O=C(Nc1nc(-c2cc(F)ccc2F)cs1)C1=NN(c2ccccc2)C(=O)CC1,?,2.5%,13.5%,?,66.7,-1.3
CNC(=O)C(=O)Nc1nc(C23CC4CC(CC(C4)C2)C3)cs1,-1.1%,-41.7%,12.4%,-23.6%,-21.6,1.7
